Results filed as inconclusive are left out. Entries that show only a call come without a potency. Activity calls are given as the source filed them. Calls follow the shape of the full dose curve.

The nature of this experiment: qHTS assay to identify small molecule agonists of the NFkB signaling pathway - cell viability counter screen (AID 1159515). Also: nearly all actives have a fitted effect of over 55% in size. To be noted: NFkB-bla ME-180 viability, CellTiter-Glo luminescence, 5 h; series mostly up to 61 µM. The source says:
National Center for Advancing Translational Sciences [NCATS]
NIH Chemical Genomics Center [NCGC]
U.S. Environmental Protection Agency [EPA]
National Institutes of Environmental Health Sciences [NIEHS]
National Toxicology Program [NTP]
U.S. Food and Drug Administration [FDA]
Transcription factors and their stimulated target gene expression play pivotal roles across many cellular processes including responses to environmental stimuli. Proper regulation of associated pathways is critical to maintain cell health and function. Constitutive activation of transcription factor pathways has been implicated in tumors as it may block cellular functions such as apoptosis and lead to invasion and metastasis. One important transcription factor that stimulates gene expression in response to cytokines, UV radiation, and other stimuli is nuclear factor-kappa B (NFkB). To measure activation of the NFkB pathway, the CellSensor NFkB-bla ME-180 cell line (Life Technologies, Carlsbad, CA) that stably expresses beta-lactamase reporter gene under the regulation of a NF-kB response element was used. This assay allows measurement of the NFkB pathway activity induced by compounds in a ME-180 cell line. This system quantitates NF-kB activity using a FRET-based assay system where beta-lactamase expression disrupts FRET, allowing for fluorescent measurement of activity. This cell line has been used to screen the Tox21 10K compound library and to identify compounds that induce the NFkB pathway activity. The cytotoxicity of the Tox21 compound library against the NFkB-bla ME-180 cell line was tested in parallel by measuring cell viability using the CellTiter-Glo assay in the same wells.
Tox21 Assay Protocol Summary:
NFkB-bla ME-180 cells were dispensed at 2,000 cells/6 uL of assay medium per well into black wall/clear-bottom 1536-well plates using a Multidrop Combi (ThermoFisher Scientific, Waltham, MA) dispenser. After the assay plates were incubated at 37 C and 5% CO2 for an overnight, 23 nL of compounds dissolved in DMSO, positive controls or DMSO only was transferred to the assay plate by a Pintool station (Kalypsys, San Diego, CA). The assay plates were incubated at 37 C and 5% CO2 for 5 hr. One uL of LiveBLAzer B/G FRET substrate (Life Technologies) was added using a Flying Reagent Dispenser (Aurora Discovery, San Diego, CA) and the plates were incubated at room temperature for 1.5 hr. Fluorescence intensity (405 nm excitation, 460 nm and 530 nm emissions) was measured using an Envision plate reader (PerkinElmer, Shelton, CT). For cytotoxicity, 3 ul/well of CellTiter-Glo reagent was added into the assay plates using an FRD. After 30 min incubation at room temperature, the luminescence intensity was measured using a ViewLux plate reader (PerkinElmer).
`O=S1(=O)N=C(O)c2ccccc21`: the Potency entry was “inactive”.
For `O=C(O)Cc1cc(I)c(Oc2ccc(O)c(I)c2)c(I)c1` the value was “inactive”; for `O=c1c2ccccc2nnn1CCl`, “inactive”; for `Nc1nc(N)c2nc(CNc3ccc(C(=O)N[C@@H](CCC(=O)O)C(=O)O)cc3)cnc2n1`, “inactive”.
To `O=C(C(=O)c1ccc(Br)cc1)c1ccc(Br)cc1` belongs “inactive”.
For `CC(C)(C)c1cc(O)c(C(C)(C)C)cc1O`, the Potency result is “inactive”.
Consider `NC1CCN(c2nc3c(cc2F)c(=O)c(C(=O)O)cn3-c2ccc(F)cc2F)C1` (stereo not given), for which the Potency entry was “inactive”.
As for `Nc1nc(CC(=O)O)cs1`, the Potency entry is “inactive”.
Consider `CC(=O)CC(=O)c1ccccc1`, for which the Potency result is “inactive”.
As for `COc1cc(C(C)(C)C)c(O)c(C(C)(C)C)c1`, the Potency result was “inactive”.
Regarding `CC/C(=C\C(=N/O)C(N)=O)C(C)[N+](=O)[O-]` (stereo not given), the Potency result was “inactive”.
As to `Cl/C(=C\n1cncn1)c1ccc(Cl)cc1Cl`, the Potency entry was “inactive”.
For `CC(=O)/C(C)=C/C1C(C)=CCCC1(C)C` (stereo not given) the value was “inactive”; for `CN(c1nccc(=O)[nH]1)C1CCN(c2nc3ccccc3n2Cc2ccc(F)cc2)CC1`, “inactive”.
For the molecule `Cc1ccc(C(C)c2ccc(C)c(C)c2)cc1C`, the Potency entry is “inactive”.
To `COc1ccc2[nH]c(S(=O)Cc3ncc(C)c(OC)c3C)nc2n1` (stereo not given) belongs “inactive”.
Regarding `C#CCOC(=O)[C@@H](C)Oc1ccc(Oc2ncc(Cl)cc2F)cc1`, the Potency result was “inactive”.
On to `CCCCCC/C=C/C=O`, for which the Potency result is “inactive”.
Regarding `CCN1CCC[C@H]1CNC(=O)c1c(OC)ccc(Br)c1OC`, the Potency entry was “inactive”.
Consider `O=[N+]([O-])c1cccc(Cl)c1Cl`, for which the Potency entry was “inactive”.
For `CCCCCOC(=O)COc1cc(N2C(=O)C3=C(CCCC3)C2=O)c(F)cc1Cl` the value was “inactive”; for `Cc1cccc(C(C)(C)C)c1O`, “inactive”; for `COCCCCCCCCOCCC[Si](C)(O[Si](C)(C)C)O[Si](C)(C)C`, “inactive”.
For `CCCCOC(=O)/C=C\C(=O)OCCCC` the value was “inactive”; for `CCOc1cc(OCC)c(C(=O)CCC(=O)O)cc1OCC`, “inactive”; for `CC(C(=O)O)c1ccc(-c2ccccc2)c(F)c1` (stereo not given), “inactive”.
On to `CCCc1ccccc1`, for which the Potency result is “inactive”.
With `NCCCN(CCO)CCO`, the Potency entry is “inactive”.
To `O=C(O)C(c1ccc(Cl)cc1)c1ccc(Cl)cc1` belongs “inactive”.
For `CCCCCCCCN(C)C`, the Potency entry was “inactive”.
`Cc1ccc(C(=O)C(C)CN2CCCCC2)cc1` (stereo not given): the Potency result was “inactive”.
In the case of `c1ccc(-c2nc[nH]c2-c2ccccc2)cc1`, the Potency result was “inactive”.
Consider `CC(C)=CCCC(C)CC=O` (stereo not given), for which the Potency entry is “inactive”.
For the molecule `Cc1cc(C)c(S(=O)(=O)O)cc1N=Nc1cc(S(=O)(=O)O)c2ccccc2c1O`, the Potency entry was “inactive”.
For `Oc1ccc(C(O)CNCCCCCCNCC(O)c2ccc(O)c(O)c2)cc1O` (stereo not given) the value was “inactive”; for `ClC(Cl)(Cl)c1ccc(C(Cl)(Cl)Cl)cc1`, “inactive”.
Consider `CCCCCCCCCCCCCCCC(=O)OC/C=C(C)/C=C/C=C(C)/C=C/C1=C(C)CCCC1(C)C`, for which the Potency entry is “inactive”.
In the case of `CCOC(=O)CC(=O)c1cc(F)c(Cl)nc1Cl`, the Potency result was “inactive”.
To `CCCCCCOC(=O)CCC` belongs “inactive”; to `NCCCOCCOCCOCCCN`, “inactive”.

For the origin of these results see PubChem BioAssay (Tox21).
